# From paper PMC5540273 (PLoS ONE, 2017)
# What was measured:
# Details in all cases: concentration: 1 μM, replicates: in singlicate; n = 1
# INSR = test system: INSR
# IRAK1 = test system: IRAK1
# IRAK3 = test system: IRAK3
# IRAK4 = test system: IRAK4
# ITK = test system: ITK
# [1] = test system: JAK1(JH1domain-catalytic)
# [2] = test system: JAK1(JH2domain-pseudokinase)
# [3] = test system: JAK2(JH1domain-catalytic)
# [4] = test system: JAK3(JH1domain-catalytic)
# JNK1 = test system: T1, JNK1
# T1 construct: gene MAPK8
# JNK2 = test system: T2, JNK2
# T2 construct: gene MAPK9
# JNK3 = test system: T3, JNK3
# T3 construct: gene MAPK10
# KIT-autoinhibited = test system: KIT-autoinhibited
# KIT = test system: KIT
# LATS1 = test system: LATS1
# LATS2 = test system: LATS2
# LCK = test system: LCK
# LIMK1 = test system: LIMK1
# LIMK2 = test system: LIMK2
# LKB1 = test system: T4, LKB1
# T4 construct: gene STK11
# 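Note: KINOMEscan kinase panel screen.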
Compound,%Inh (INSR) [%],%Inh (IRAK1) [%],%Inh (IRAK3) [%],%Inh (IRAK4) [%],%Inh (ITK) [%],%Inh [1] [%],%Inh [2] [%],%Inh [3] [%],%Inh [4] [%],%Inh (JNK1) [%],%Inh (JNK2) [%],%Inh (JNK3) [%],%Inh (KIT-autoinhibited) [%],%Inh (KIT) [%],%Inh (LATS1) [%],%Inh (LATS2) [%],%Inh (LCK) [%],%Inh (LIMK1) [%],%Inh (LIMK2) [%],%Inh (LKB1) [%]
CCCNC(=O)Nc1ccc(Oc2ncnc3ccn(C)c23)cc1,31,16,0,15,5,17,0,1,0,0,3,0,3,89,44,11,0,0,0,9
CCC(=O)c1c(-c2ccccc2)c2cc(Cl)ccc2c(=O)n1Cc1ccc(C(=O)O)cc1,0,0,0,0,12,9,0,0,0,95.2,93.4,94.6,0,39,2,0,0,2,0,1
Cc1cccc(-c2nc(Nc3ccc4c(cnn4C)c3)c3ccccc3n2)n1 [GW876731],0,0,0,0,0,15,16,26,0,1,60,28,0,7,0,0,0,0,0,48
CCC(=O)c1c(-c2ccccc2)c2cc(Cl)ccc2c(=O)n1Cc1cc(C(=O)NC2CC2)n(C)n1,0,21,0,20,0,10,3,0,6,99.7,100,99.8,0,58,19,1,0,0,0,9
Cc1c(Cn2c(C)nn3c(=O)cc(N4CCO[C@H](C)C4)nc23)cccc1C(F)(F)F [GSK2373690],0,23,14,24,26,21,0,14,0,18,27,17,0,13,0,0,15,5,0,0
